High-throughput results as filed in PubChem.
A selection: hits, their analogues and other compounds. The true share with any hit is near 6.8%.
MCF10A rereplic: inducers of DNA re-replication in MCF 10A breast cells; hit rate 2.9% among 350,000; MCF 10A DNA re-replication, Hoechst nuclear intensity, 48 h; Potency, µM (highest dose often 46.1 µM), for the others: at the top dose activity, positive = re-replication, hits mostly activators; further: % of control where 0% means no effect; nearly all actives have a fitted effect of over 50% in size
KB-3-1 cytotox: kills parental KB-3-1 adenocarcinoma cells. KB-3-1 viability, CellTiter-Glo ATP luminescence, 72 h. Potency, µM (series often up to 46.1 µM), actives largely listed as cytotoxic. hit rate 1.4% among 400,000. AID 1347075; further: on the % scale 0 is the no-effect control and ±100 the full control effect; nearly all actives have a fitted effect of over 60% in size
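Viability of parental KB-3-1 cells, measured by CellTiter-Glo luminescence, followed a 72 h incubation at 37 °C with pinned compounds in phenol-red-free DMEM containing 10% FBS.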
PTAP TSG101 blk: blocks PTAP/TSG101 interaction to inhibit HIV-1 budding; Fluorescence polarization, FITC-PTAP peptide / Tsg101 binding; 340,000 tested, under 10 active; Q99816; Potency, µM (series often up to 115 µM), for inactives: at the highest dose activity change, negative = inhibition, most hits filed as inhibitors; AID 493005; active means well fitted inhibition curve with a large enough effect in the main read-out, with a control signal flat, not every such curve was filed as active; inconclusive means small, poorly fitted or top-dose-only effect, or effect the other way, or a change in a side signal; inactive means no such curve, though single readings can be large or run the other way; further: % of control where 0% means no effect
Target sequence (Q99816 whole entry, looked up): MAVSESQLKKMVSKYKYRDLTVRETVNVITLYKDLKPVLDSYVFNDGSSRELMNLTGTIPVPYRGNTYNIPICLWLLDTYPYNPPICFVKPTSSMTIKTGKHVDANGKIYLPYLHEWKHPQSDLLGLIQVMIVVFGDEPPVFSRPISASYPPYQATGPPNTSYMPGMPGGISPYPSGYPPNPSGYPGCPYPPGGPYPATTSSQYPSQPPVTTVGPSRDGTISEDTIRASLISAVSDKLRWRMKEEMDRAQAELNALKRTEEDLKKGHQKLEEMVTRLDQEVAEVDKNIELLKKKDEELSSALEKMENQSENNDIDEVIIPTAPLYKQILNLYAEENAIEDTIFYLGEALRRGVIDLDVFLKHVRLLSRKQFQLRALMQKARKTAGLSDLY
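Fluorescence anisotropy tracks displacement of a FITC-tagged PTAP peptide (50 nM) from the Tsg101 binding domain (10 uM), following a 20 min room-temperature incubation at pH 7.5.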
SW480 rerep: induces DNA re-replication in SW480 colon adenocarcinoma cells; SW480 DNA re-replication, Hoechst DNA content imaging, 48 h; Potency, µM (highest dose often 46.1 µM), for the others: top-dose re-replication activation, most hits filed as activators; hit rate 1.8% among 340,000; AID 624297; further: % of control where 0% means no effect; nearly all actives have a fitted effect of over 55% in size
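Hoechst fluorescence of nuclei (405 nm excitation, 500-530 nm emission) measured by plate-scanning imager after 48 hr compound exposure at 37 C; re-replication scored as increased number of nuclei with elevated intensity.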
PINK1 modulator: PINK1 expression modulation. PINK1 immunofluorescence, high-content cytometry, 24 h. hit rate 0.2% among 410,000. Potency, µM (titrated, usually from 76.6 µM), without a hit: at the highest dose activation (PINK1 increase), actives largely listed as activators; active means well fitted activation curve with a large enough effect; inconclusive means small, poorly fitted or top-dose-only effect; cell line not stated here; further: % of control where 0% means no effect; nearly all actives have a fitted effect of over 65% in size
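Cells are seeded, rested 12 hours, then given compound at five concentrations or DMSO for 24 hours. After fixation, blocking and antibody staining, PINK1 amount and mitochondrial localization are scored; CCCP serves as control.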
KB-V1 MDR tox: kills drug-selected multidrug resistant KB-V1 cells. hit rate 3.4% among 400,000. KB-V1 MDR cells viability, CellTiter-Glo, 72 h. Potency, µM (top dose mostly 46.1 µM), usual class: cytotoxic; further: on the % scale 0 is the no-effect control and ±100 the full control effect; nearly all actives have a fitted effect of over 60% in size
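KB-V1 MDR subline cells in DMEM (phenol-red free, 10% FBS) exposed to compounds in qHTS concentration series for 72 h at 37 degrees C. Viability read by CellTiter-Glo luminescence; concentration-effect curves fitted after normalization and correction.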
Starred values were filed as active, the others as inactive; [ ] = another dose, or the depositor's remark. Unless noted, the call rests on the fitted dose curve; in most records, active means well fitted curve in the direction sought with a large enough effect; inconclusive means small, poorly fitted or top-dose-only effect, or another doubt; inactive means no such curve, though single readings can be large; an effect the other way counts as inactive or inconclusive. Potency means the concentration at half of the fitted maximal effect.

`Cc1cc(N/N=C/c2cccc([N+](=O)[O-])c2)nc(-n2nc(C)cc2C)n1` gave MCF10A rereplic inconclusive, KB-3-1 cytotox inconclusive, PTAP TSG101 blk -4.1%, SW480 rerep 3.66µM*, PINK1 modulator 11.0% and KB-V1 MDR tox inconclusive.
For COC(=O)Nc1cccn(Cc2c(Cl)cccc2Cl)c1=O the results were MCF10A rereplic -0.1%, KB-3-1 cytotox inactive, PTAP TSG101 blk -1.0%, SW480 rerep -2.3%, PINK1 modulator -0.4% and KB-V1 MDR tox inactive.
CCOC(=O)N1CCc2cc(OC)c(OC)c3c2c1cc1cc(OC)c(OC)cc13 was read as MCF10A rereplic 14.6µM*, KB-3-1 cytotox 4.11µM*, PTAP TSG101 blk -3.1%, SW480 rerep 18.4µM*, PINK1 modulator -6.6% and KB-V1 MDR tox 2.31µM*.
CCS(=O)(=O)Nc1cc(C(=O)N2CCCN(C=O)CC2)c2c(c1)nc(-c1ccccc1)n2C was read as PINK1 modulator -0.3%.
Fc1ccc2c(c1)c1n[nH]c(=S)nc1n2CCc1ccccc1 was read as MCF10A rereplic 0.4%, KB-3-1 cytotox inconclusive, PTAP TSG101 blk -2.1%, SW480 rerep inconclusive, PINK1 modulator 0.2% and KB-V1 MDR tox inactive.
`CC1CCN(S(=O)(=O)c2ccc3c(c2)CCN3C(=O)Nc2ccc(Br)cc2)CC1` gave PINK1 modulator 1.0%.
CCOC(=O)/C(=C\c1cccnc1)C(=O)c1cc(C(C)=O)c(Nc2ccccc2)s1 was read as MCF10A rereplic 2.91µM*, KB-3-1 cytotox 3.26µM*, PTAP TSG101 blk -1.7%, SW480 rerep 3.66µM*, PINK1 modulator -2.8% and KB-V1 MDR tox 6.51µM*.
`OCCNc1nc(N2CCCCC2)nc2ccccc12` gave MCF10A rereplic 2.1%, KB-3-1 cytotox inactive, PTAP TSG101 blk -2.7%, SW480 rerep -5.8%, PINK1 modulator 0.2% and KB-V1 MDR tox inactive.
Screening CCCS(=O)(=O)Nc1ccc(Nc2c3ccccc3nc3ccccc23)c(OC)c1 returned MCF10A rereplic 21.0%, KB-3-1 cytotox inconclusive, PTAP TSG101 blk -6.1%, SW480 rerep 7.31µM*, PINK1 modulator -7.2% and KB-V1 MDR tox 23.1µM*.
`O=C1C=C(c2c(O)ccc3ccccc23)c2ccccc2C1=O` gave MCF10A rereplic 17.2%, KB-3-1 cytotox inconclusive, PTAP TSG101 blk -0.5%, SW480 rerep 18.4µM*, PINK1 modulator -0.7% and KB-V1 MDR tox inactive.
For CCC1=NN(C(=O)Cc2ccc(OC)cc2)C(O)(C(F)(F)F)C1 (stereo not given) the results were MCF10A rereplic 1.9%, KB-3-1 cytotox inactive, PTAP TSG101 blk -15.2%, SW480 rerep -2.8%, PINK1 modulator -1.5%[38.3 µM] and KB-V1 MDR tox inactive.
`Cc1cccc(OCCNc2cc(N3CCN(CCO)CC3)ccc2[N+](=O)[O-])c1` gave MCF10A rereplic 3.3%, KB-3-1 cytotox inactive, PTAP TSG101 blk 0.2%, SW480 rerep inconclusive, PINK1 modulator 6.1% and KB-V1 MDR tox 18.4µM*.
Screening CCn1c(SCc2ccccc2Cl)nc2nc3c(cc2c1=O)CCCC3 returned MCF10A rereplic 18.4µM*, KB-3-1 cytotox inconclusive, PTAP TSG101 blk -2.5%, SW480 rerep inconclusive, PINK1 modulator 3.6% and KB-V1 MDR tox inactive.
For COc1cc(/C=C2\CC/C(=C\c3cc(OC)c(O)c(OC)c3)C2=O)cc(OC)c1O the results were MCF10A rereplic inconclusive, KB-3-1 cytotox 16.4µM*, PTAP TSG101 blk 6.2%, SW480 rerep inconclusive, PINK1 modulator 1.8% and KB-V1 MDR tox inconclusive.
N#CCSc1nc2c(c(C3CC=CCC3)c1C#N)CCC2 (stereo not given) was read as MCF10A rereplic 20.6µM*, KB-3-1 cytotox inactive, PTAP TSG101 blk -13.8%, SW480 rerep 0.5%, PINK1 modulator -1.9% and KB-V1 MDR tox inactive.
For CCOC(=O)Cn1c(S(=O)(=O)Cc2ccccc2)nc2ccccc21 the results were MCF10A rereplic 2.2%, KB-3-1 cytotox inactive, PTAP TSG101 blk -9.1%, SW480 rerep 22.6%, PINK1 modulator -0.8% and KB-V1 MDR tox inactive.
Screening Cc1cnc(NC(=O)c2ccc(F)c(S(=O)(=O)N3CCOCC3)c2)s1 returned MCF10A rereplic -1.0%, KB-3-1 cytotox inactive, PTAP TSG101 blk -4.3%, SW480 rerep -4.3%, PINK1 modulator -1.1% and KB-V1 MDR tox 18.4µM*.
`COC(=O)c1ccc(/C=N/N2CCN(Cc3ccc(C)cc3C)CC2)cc1` gave MCF10A rereplic -0.2%, KB-3-1 cytotox inactive, PTAP TSG101 blk -5.2%, SW480 rerep -12.3%, PINK1 modulator 7.1% and KB-V1 MDR tox 18.4µM*.
For COc1ccc(-c2ncc3ccccn23)cc1 the results were MCF10A rereplic -2.3%, KB-3-1 cytotox inactive, PTAP TSG101 blk -7.3%, SW480 rerep -2.4%, PINK1 modulator -2.5% and KB-V1 MDR tox inactive.
For COc1ccc(C2CC(=O)c3cnc(N)nc3C2)c(OC)c1 (stereo not given) the results were MCF10A rereplic 0.8%, KB-3-1 cytotox inactive, PTAP TSG101 blk -1.3%, SW480 rerep -172.0%, PINK1 modulator -1.5% and KB-V1 MDR tox inconclusive.
`CC(=O)Nc1ccc(C(=O)CSc2nnc3cc(C)c4ccccc4n23)cc1` gave KB-3-1 cytotox inactive, PINK1 modulator 3.6% and KB-V1 MDR tox inconclusive.
O=C(NCc1ccncc1)C(=O)Nc1nc(C23CC4CC(CC(C4)C2)C3)cs1 was read as MCF10A rereplic inconclusive, KB-3-1 cytotox inactive, PTAP TSG101 blk 1.5%, SW480 rerep 7.0%, PINK1 modulator -0.1% and KB-V1 MDR tox inactive.
Screening Cc1ccccc1NC(=O)c1oc(=O)c2ccccc2c1-c1ccccc1 returned MCF10A rereplic 8.2%, KB-3-1 cytotox inactive, PTAP TSG101 blk 0.9%, SW480 rerep -0.9%, PINK1 modulator -1.0% and KB-V1 MDR tox inactive.
For CS(=O)(=O)N(CC(=O)Nc1ccccc1Sc1ccccc1)C1CCCCC1 the results were MCF10A rereplic inconclusive, KB-3-1 cytotox inconclusive, PTAP TSG101 blk -9.0%, SW480 rerep 16.1%, PINK1 modulator -2.7%[38.3 µM] and KB-V1 MDR tox 5.8µM*.
`Oc1ccc(CNc2ccc(F)cc2)c2cccnc12` gave MCF10A rereplic 23.1µM*, KB-3-1 cytotox inconclusive, PTAP TSG101 blk -3.4%, SW480 rerep inconclusive, PINK1 modulator 0.6% and KB-V1 MDR tox inactive.
For O=C1Nc2ccccc2-n2nnnc2C1N1CCN(c2ccc(C(F)(F)F)cn2)CC1 (stereo not given) the results were KB-3-1 cytotox inconclusive and KB-V1 MDR tox 20.6µM*.
CCOc1ccc(N2CC(NC(=O)c3ccco3)CC2=O)cc1 (stereo not given) was read as PINK1 modulator 1.2%.
Screening O=S(=O)(CCSc1nc2ccccc2o1)c1nc2ccccc2s1 returned MCF10A rereplic inconclusive, KB-3-1 cytotox inactive, PTAP TSG101 blk -5.7%, SW480 rerep 4.61µM*, PINK1 modulator 8.8%[38.3 µM] and KB-V1 MDR tox inactive.
